Screens deposited in PubChem BioAssay by National Center for Advancing Translational Sciences (NCATS).
This is one part of a sample in which hits are shown more often than they occur.
Mm-Cpn inhibitor = M. maripaludis TRiC chaperonin inhibition. purified Mm-Cpn ATPase, ADP Transcreener TR-FRET. Potency, µM (doses to about 76.9 µM), for the others: at the highest dose activity, negative = inhibition, most hits filed as inhibitors. hit rate 0.031% among 330,000; further: on the % scale 0 is the no-effect control and ±100 the full control effect; nearly all actives have a fitted effect of over 80% in size
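Reaction buffer contained 30 mM Tris pH 7.4, 100 mM KCl, 5 mM MgCl2 and 1 mM DTT. Mm-CPN (25 nM final) hydrolysed 10 uM ATP over 30 min at 37°C; ADP was read by HTRF.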
USP2a inh = USP2a (human) protease inhibition. Potency, µM (highest dose often 38.3 µM), inactives show top-dose activity change, negative = inhibition, usual class: inhibitors. USP2 core, Ub-CHOP2 coupled fluorogenic reporter, 485/531. hit rate 0.01% among 330,000. AID 463254;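 further: plate controls were DMSO wells for no effect and full inhibition by NEM control for full effect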
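Deubiquitinase activity read as fluorescence (485/531 nm) after Ub-CHOP2 cleavage activates the enterokinase reporter on its substrate; USP2 core 10nM, Ub-CHOP2 and substrate 25nM each, 30min compound preincubation then 60min RT; data normalized to NEM, curves fitted.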
a7 integrin act = activates integrin-mediated alleviation for muscular dystrophy. alpha7betagal myoblasts, beta-gal FDG fluorescence, 48 h. Potency, µM (doses to about 38.3 µM), without a hit: at the top dose activation, most hits filed as activators. hit rate 0.064% among 350,000. AID 624291;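 further: 100% = response of the positive control SU9516; nearly all actives have a fitted effect of over 60% in size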
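alpha7betagal+/- myoblasts (passage 13, 250/well) treated 48 h at 37C with compounds at 1:260 dilution of DMSO stock. Lysed, then beta-galactosidase activity read as FDG fluorescence (ex 480/em 540) after 30 min, with pre-read for autofluorescence.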
p53 reactivation = mutant p53 re-activation in reporter cells | H1299 p53-A138V BP100-luciferase reporter, luminescence, 24 h | Potency, µM (doses to about 92.2 µM), without a hit: at the top dose activity change, positive = activation, hits mostly activators | hit rate 0.063% among 320,000 | AID 504706; further: % of control where 0% means no effect; nearly all actives have a fitted effect of over 45% in size
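p53-null H1299 cells stably carrying temperature-sensitive p53-A138V and a BP100-luciferase reporter were pinned with compounds (4-point, 1:5 series) and held 24 hrs at 37 deg C. Luminescence was read 10 min after detection reagent.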
Eya2 phos inh = blocks the phosphatase activity of human Eya2; Potency, µM (doses to about 76.9 µM), for inactives: at the top dose activity, negative = inhibition, actives largely listed as inhibitors; recombinant Eya2, OMFP fluorescence dephosphorylation (OMFP is methylfluorescein phosphate); O00167; hit rate 0.006% among 330,000; AID 488837; further: on the % scale 0 is the no-effect control and ±100 the full control effect
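Eya2 protein (added as 0.2 uM solution) was preincubated with compound for 10 min at ambient temperature in 50 mM HEPES pH 7.5, 50 mM NaCl, 5 uM MgCl2, 0.05% BSA, 1 mM DTT. OMFP (added at 50 uM) then reacted 10 min; fluorescence read at 485/525 nm.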
ClpP mod = qHTS Assay for Activators of ClpP | Potency, µM (highest dose often 57.5 µM), without a hit: at the top dose activity change, negative = active | purified B. subtilis ClpP, FRET peptide cleavage, 20 min | hit rate 1.9% among 340,000; active means well fitted falling curve with a large enough effect; inconclusive means small, poorly fitted or top-dose-only effect; inactive means no such curve, though single readings can be large or run the other way; further: the source files actives as falling curves though it sought activators and does not explain the sign; nearly all actives have a fitted effect of over 65% in size
Target sequence (P80244 whole entry, looked up): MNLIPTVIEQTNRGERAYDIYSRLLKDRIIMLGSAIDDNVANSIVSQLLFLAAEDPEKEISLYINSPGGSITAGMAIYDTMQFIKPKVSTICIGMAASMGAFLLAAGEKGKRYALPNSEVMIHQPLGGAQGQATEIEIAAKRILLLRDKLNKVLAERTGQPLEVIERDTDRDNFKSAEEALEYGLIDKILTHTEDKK
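Buffer: 100 mM Tris/HCl pH8, 100 mM KCl, 0.05% low protease BSA, 2.5% glycerol, 0.01% Tween-20. ClpP 10 microg/mL final; 20 min RT; delta FRET normalized to ADEP and DMSO controls.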
An asterisk follows results filed as active; ! = not active in a repeat; [ ] = another dose, or the depositor's remark. Unless noted, the call rests on the fitted dose curve; in most records, active means well fitted curve in the direction sought with a large enough effect; inconclusive means small, poorly fitted or top-dose-only effect, or another doubt; inactive means no such curve, though single readings can be large; an effect the other way counts as inactive or inconclusive. Potency means the concentration at half of the fitted maximal effect.

Screening CCc1ccccc1Oc1nc(NCCOC)nc2cc(-c3ccccc3)sc12 returned ClpP mod 22µM*.
Screening COc1ccc(-c2nc(CC(=O)O)cs2)cc1 returned Mm-Cpn inhibitor -2%, USP2a inh 1%, a7 integrin act 5%, p53 reactivation 2%, Eya2 phos inh 0% and ClpP mod 22µM*.
Screening O=C(c1ccco1)N1CCN(c2nc3ccccc3n3nnnc23)CC1 returned Mm-Cpn inhibitor -1%, USP2a inh 4%, a7 integrin act 9%, p53 reactivation inconclusive, Eya2 phos inh 12% and ClpP mod -18%.
For CCOC(=O)c1ccc2nc(C(F)(F)F)[nH]c(=O)c2c1 the results were Mm-Cpn inhibitor 0%, USP2a inh -2%, a7 integrin act 1%, p53 reactivation -3%, Eya2 phos inh 8% and ClpP mod 4µM*.
Cc1ccc(S(=O)(=O)N2CCN(c3nc(-c4cscn4)nc4ccccc34)CC2)cc1 was read as ClpP mod -19%.
Screening O=C(N/N=C/c1cc(Br)ccc1O)c1cccc(N2CCCC2=O)c1 returned Mm-Cpn inhibitor -13%, USP2a inh 0%, a7 integrin act -18%, p53 reactivation inconclusive, Eya2 phos inh -1% and ClpP mod 2%.
`O=C(COC(=O)c1ccccc1NCCO)NCCc1ccccc1` gave Mm-Cpn inhibitor -2%, USP2a inh 4%, a7 integrin act 4%, p53 reactivation 18%, Eya2 phos inh -6% and ClpP mod 14µM*.
Screening N#Cc1ccc(/C=C2\C=Cc3ccccc32)cc1 returned ClpP mod 1%.
Cc1c(Br)c([N+](=O)[O-])nn1CCCC(=O)N1CCN(c2ccccc2)CC1 was read as Mm-Cpn inhibitor 0%, USP2a inh 3%, a7 integrin act -2%, p53 reactivation -7%, Eya2 phos inh -2% and ClpP mod 14µM*.
Screening CC(Nc1cc(N2CCNCC2)ccc1[N+](=O)[O-])c1ccccc1 (centres undefined) returned Mm-Cpn inhibitor 0%, USP2a inh 2%, a7 integrin act -18%, p53 reactivation -12%, Eya2 phos inh -6% and ClpP mod 28µM*.
For CNC(=O)c1cc2cc(OC)ccc2oc1=O the results were Mm-Cpn inhibitor -6%, USP2a inh 2%, a7 integrin act 5%, p53 reactivation 1%, Eya2 phos inh -21% and ClpP mod 28µM*.
Screening OCC1OC(Oc2cccc3ccccc23)C(O)C(O)C1O (centres undefined) returned Mm-Cpn inhibitor -1%, USP2a inh -1%, a7 integrin act -9%, p53 reactivation 3%, Eya2 phos inh 6% and ClpP mod -1%.
Cc1sc2ncnc(Sc3nnnn3-c3ccccc3)c2c1C was read as Mm-Cpn inhibitor 0%, USP2a inh -1%, a7 integrin act -56%, p53 reactivation -22%, Eya2 phos inh 17% and ClpP mod 32µM*!.
For CCCOC(=O)C1=C(C)NC2=C(C(=O)CCC2)C1c1cccs1 (centres undefined) the results were Mm-Cpn inhibitor -3%, USP2a inh -1%, a7 integrin act 8%, p53 reactivation -4%, Eya2 phos inh -1% and ClpP mod inconclusive.
Screening CCOC(=O)c1noc2ncn(CC(=O)Nc3ccccc3OC)c(=O)c12 returned ClpP mod -1%.
Screening CCCn1c(SCN2C(=O)c3ccccc3C2=O)nc2cc(Cl)ccc2c1=O returned Mm-Cpn inhibitor -13%, USP2a inh -3%, a7 integrin act 11%, p53 reactivation 3%, Eya2 phos inh -6% and ClpP mod 25µM*.
N#Cc1cc2c(ccc3ccccc32)oc1=O was read as Mm-Cpn inhibitor -15%, USP2a inh 4%, a7 integrin act -12%, p53 reactivation -1% and Eya2 phos inh 0%.
`Fc1ccc(-n2c(-c3ccco3)nc3nc4ccccc4nc32)cc1` gave Mm-Cpn inhibitor 0%, USP2a inh -2%, a7 integrin act 7%, p53 reactivation -2%, Eya2 phos inh -2% and ClpP mod inconclusive.
`Cc1c(C(=O)OC(C)C(C)C[N+](C)(C)C)oc2ccccc12` (centres undefined) gave Mm-Cpn inhibitor -2%, USP2a inh 5%, a7 integrin act -9%, p53 reactivation -5%, Eya2 phos inh -33% and ClpP mod 28µM*.
NS(=O)(=O)c1ccc(CCNC(=O)c2cc(-c3ccc(Br)cc3)nc3ccccc23)cc1 was read as Mm-Cpn inhibitor inconclusive, USP2a inh 2%, a7 integrin act -27%, p53 reactivation -6%, Eya2 phos inh 1% and ClpP mod 12%.
CCc1ccc(CNC(=O)c2ccc(CSc3nc4ccncc4n3Cc3ccccc3)cc2)cc1 was read as ClpP mod 32µM*.
For COc1ccc(CN(Cc2cc3cc4c(cc3[nH]c2=O)OCO4)C(=O)NC2CCCCC2)cc1 the results were Mm-Cpn inhibitor 1%, USP2a inh 5%, a7 integrin act 9%, p53 reactivation -15%, Eya2 phos inh 8% and ClpP mod 22µM*.
`Cc1cc(F)ccc1NC(=O)Cn1c(=O)ccc2cc(S(=O)(=O)N3CCC(C)CC3)ccc21` gave ClpP mod -6%.
CCN(CC)c1cc(C)c2cc(NC(=O)CNC(C)=O)ccc2n1 was read as Mm-Cpn inhibitor 0%, USP2a inh -1%, a7 integrin act inconclusive, p53 reactivation -11%, Eya2 phos inh 15% and ClpP mod 16µM*.
`CCN(CC)C(=O)CSc1nc(-c2cccs2)cc(-c2cccs2)c1C#N` gave Mm-Cpn inhibitor inconclusive, USP2a inh -1%, a7 integrin act -3%, p53 reactivation 27%, Eya2 phos inh 5% and ClpP mod 25µM*.
`O=C(Nc1ccc(F)c(F)c1)c1cnn2c1NC(=C1CC1)C=C2C(F)F` gave ClpP mod 1%.
Screening COCCCNC(=O)c1c(N)n(-c2ccccc2)c2nc3ccccc3nc12 returned Mm-Cpn inhibitor -2%, USP2a inh 0%, a7 integrin act 1%, p53 reactivation 0%, Eya2 phos inh 0% and ClpP mod -20%.
CC(CCC(C)[n+]1cccc(C#N)c1)[n+]1cccc(C#N)c1 (centres undefined) was read as ClpP mod 0%.
CCCCNC(=O)Nc1nnc(-c2ccc(OCC)cc2)o1 was read as Mm-Cpn inhibitor 0%, USP2a inh 5%, a7 integrin act 19%, p53 reactivation -7%, Eya2 phos inh 14% and ClpP mod 25µM*.
For c1ccc(C(c2nnnn2C2CCCCC2)N2CCc3ccccc3C2)nc1 (centres undefined) the results were Mm-Cpn inhibitor -12%, USP2a inh 1%, a7 integrin act -11%, p53 reactivation -6%, Eya2 phos inh -8% and ClpP mod 2.5µM*.
